This is part of a sample that, as a whole, favours compounds with a hit. Of some 83,000 tested, about 20% had one in any assay.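 Compound tested at a single concentration for 48 hours in 96-well plates; a percent growth value below 10 was scored as active.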 Unmarked numbers belong to inactive results. Active and inactive are the calls of the source.
system: HL-60(TB) leukemia; assay: NCI-60 one-dose screen, 48 h (100 = growth as untreated, 0 = no growth, -100 = all killed); settings: 10 µM unless noted

Row | SMILES | growth
1 | O=S(=O)(Nc1cc(Cl)ccc1Cl)c1ccc(-c2cnc(C3CC3)o2)cc1 | 0.302% (active)
2 | C#CC(F)(F)[C@]1(O)CC[C@H]2[C@@H]3CCC4=CC(=O)CCC4=C3[C@@H](c3ccc(C(C)=O)cc3)C[C@@]21C | -62.6% (active)
3 | O=C1c2ccccc2C(=O)c2c1oc1oc3c(c(=O)c21)c(=O)n(-c1ccccc1)c1ccccc31 | 7.05% (active)
4 | Clc1ccc(Nc2ncc(Cc3cccc(Cl)c3Cl)s2)cc1 | 100%
5 | CC1(C)OC(=O)C(=Cc2ccccc2Br)C(=O)O1 | 98.5%
6 | CCCCCCCCCCCCCCCC1=NC(C)(C)CN1C(C)C | -62.9% (active)
7 | Cc1nc2cc(Nc3nc(NCCN)nc(Nc4ccc(F)cc4)n3)ccc2n1Cc1ccccc1 | -21.5% (active)
8 | CN1CCN(c2nc3scc(-c4ccccc4)c3c(=O)[nH]2)CC1 | 90.8%
9 | COc1cc2nc(-c3ccc(C(F)(F)F)cc3)cc(OCCCN3CCCC3)c2cc1OC | 36.9%
10 | CNC(=O)c1cccc(Cn2nc(C)c(NC(=O)c3ccc(COc4ccc(C(F)(F)F)cc4C)cc3)c2C)n1 | 36.7%
11 | COc1ccc(-c2nnc(COc3ccc(Cl)cc3Cl)o2)cc1OC | 89.3%
12 | COc1ccc(C(=O)c2cc(C)c(OC)c(C)c2)c(OC)c1N(C(=O)CCl)C(=O)CCl | -42.3% (active)
13 | CCNS(=O)(=O)c1ccc(C)cc1 | 72%
14 | CCOC(=O)C1=C(C)N=C2SC=C(c3ccccc3)N2[C@H]1c1cn[nH]c1-c1ccc(Cl)cc1 | 1.71% (active)
15 | Cc1ccc(-n2nnc(C3=NCCc4c3[nH]c3ccc(Cl)cc43)c2C)cc1 | 39.4%
16 | CC(C)c1ccc(C(=O)Nc2sc3c(c2C(N)=O)CCC(=O)C3)cc1 | -11.5% (active)

— PubChem BioAssay (NCI)
